Laboratory results as given in PubChem BioAssay (NCATS).
Calls of active or inactive are those of the source. How the calls were made is not given here.

System: HIV-1 nucleocapsid protein NCp7 (binding to TG oligonucleotide)
Experiment: HIV Nucleocapsid (AID 346);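 further: potency is for inhibitors that block NC binding and lower polarization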
Settings: HIV-1 NC / fluorescein-TGTGTGTG probe, fluorescence polarization
How it was run: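 NCp7 100 nM + fluorescein TG4xF 10 nM; Hepes pH 7.5/250mM NaCl/1uM ZnCl2/0.004% PEG 20000; 1 hr RT; FP, 45 s exposure; oligo-only wells as negative control.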
Potency means the concentration at half of the fitted maximal effect.

Structure (SMILES)	Potency
COCCn1c(=O)c(-c2cccc(Cl)c2)nc2cncnc21	> 20 µM (inactive)
COc1ccccc1CN1CCCC2(CCN(C(C)=O)CC2)C1	> 20 µM (inactive)
COc1ccc(Oc2ncc3nc(-c4cccc(C#N)c4)c(=O)n(CCC#N)c3n2)cc1	> 20 µM (inactive)
O=S(=O)(c1ccccc1)N1CCC2(CCN(c3cccc(-c4ccccc4)c3)CC2)CC1	> 20 µM (inactive)
CCNc1ncc2nc(-c3cc(F)cc(F)c3)c(=O)n(Cc3cccs3)c2n1	> 20 µM (inactive)
O=c1c(-c2cccs2)nc2cnc(Oc3ccccc3)nc2n1-c1ccccc1	> 4 µM (inactive)
O=C(Nc1ccccc1)N1CCCC2(CCN(C(=O)c3cccc(F)c3)CC2)C1	> 20 µM (inactive)
CN(C)c1ncc2nc(-c3cc(F)cc(F)c3)c(=O)n(CCC#N)c2n1	> 20 µM (inactive)
COc1ncc2ncc(=O)n(CCC#N)c2n1	> 20 µM (inactive)
Cn1cccc1C(=O)N1CCC[C@@]2(CCN(Cc3nccs3)C2)C1	> 20 µM (inactive)
COc1cccc(Nc2ncc3ncc(=O)n(Cc4cccs4)c3n2)c1	> 20 µM (inactive)
COc1cccc(Nc2ncc3nc(-c4cn(C)c5ccccc45)c(=O)n(CCC#N)c3n2)c1	> 20 µM (inactive)
Cc1ccccc1-c1ccc2ncnc(-n3ccnc3)c2c1	> 20 µM (inactive)
COc1ccccc1CNc1cc(-c2ccc(C(=O)N(C)C)cc2)ncn1	> 20 µM (inactive)
CC(C)CN1CC2(CCN(S(=O)(=O)c3ccccc3)CC2)C1	> 20 µM (inactive)
O=C(c1ccncc1)N1CCC2(CCCN(Cc3nccs3)C2)CC1	> 20 µM (inactive)
COc1ccccc1CN1CCC2(CC1)CCN(C(=O)c1cccc(F)c1)CC2	> 20 µM (inactive)
CN(C)c1ncc2nc(-c3ccc(Cl)cc3)c(=O)n(C3CC3)c2n1	> 20 µM (inactive)
CC(=O)N1CCC2(CCN(Cc3ccc(C#N)cc3)CC2)CC1	> 20 µM (inactive)
CN1CCN(c2ncc3nc(-c4ccc(Cl)cc4)c(=O)n(CCC#N)c3n2)CC1	> 20 µM (inactive)

Structure (SMILES)	Potency
COc1ccc2[nH]cc(CCNc3ncnc4ccc(-c5ccccc5C#N)cc34)c2c1	> 20 µM (inactive)
O=C(c1csnn1)N1CCC2(CC1)CCN(c1ncccn1)CC2	> 20 µM (inactive)
COCC(=O)N1CCC2(CCCN(C(=O)Nc3cccc(C#N)c3)C2)CC1	> 20 µM (inactive)
N#CCCn1c(=O)c(-c2cccs2)nc2cnc(Oc3cccc(Cl)c3)nc21	> 4 µM (inactive)
COc1ccc(-c2nc3cnc(Nc4cccc(OC)c4)nc3n(C[C@H]3CCCO3)c2=O)cc1	14.4 µM (inactive)
Cc1noc(C)c1-c1nc(NC2CC2)c2ccccc2n1	> 20 µM (inactive)
COc1ccc(C(=O)N2CCC3(CCCN(Cc4ccccc4OC)C3)CC2)cc1	> 20 µM (inactive)
COc1ccc(-c2nc3cnc(OC)nc3n(-c3ccc(OC)cc3)c2=O)cc1	> 20 µM (inactive)
O=C(c1ccncc1)N1CCC[C@@]2(CCN(c3ccccn3)C2)C1	> 20 µM (inactive)
Cn1c(=O)c(-c2cccc(C#N)c2)nc2cnc(Oc3ccccc3)nc21	> 20 µM (inactive)
COCCn1c(=O)cnc2cnc(OC)nc21	> 20 µM (inactive)
Cc1cnc(CNc2ncncc2-c2cccnc2)cn1	> 20 µM (inactive)
O=c1c(-c2ccc(Cl)cc2)nc2cncnc2n1Cc1ccc(F)cc1	> 20 µM (inactive)
COc1ncc2nc(-c3cn(C)c4ccccc34)c(=O)n(CCc3ccccc3)c2n1	> 20 µM (inactive)
CN(C)C(=O)c1ccc(-c2nc(NCc3ccccc3)c3ccccc3n2)cc1	> 20 µM (inactive)
COc1ccc(CNc2ncncc2-c2c(C)noc2C)c(OC)c1	> 20 µM (inactive)
O=C(c1ccco1)N1CCC2(CC1)CN(c1ccc(-c3ccccc3)cc1)C2	> 20 µM (inactive)
COc1ccccc1CNc1cc(-c2ccccc2C(F)(F)F)ncn1	> 20 µM (inactive)
FC(F)(F)c1ccccc1-c1ccc2ncnc(NCc3cccs3)c2c1	> 20 µM (inactive)
